The campaign covered roughly 3,300 compounds. About 280 (8.5%) were called active. The sample holds actives, similar compounds and a random draw of the others, so the mix is not that of the screen.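 Rule for the calls: active = mean growth inhibition over the two runs of 50% or more; inactive = mean growth inhibition under 50%.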
test: A549 NSCLC cell proliferation inhibitors – ATP luminescence, human non-small cell lung line, primary screen (AID 371); conditions: at 10 µM, active compounds read high;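 note: compound exposure lasted 72 h before the ATP read; 0% = untreated cell signal and 100% = no luminescence left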

Growth inhibition, active:
COc1ccc(CNc2oc(COc3ccc(Cl)cc3)nc2C#N)cc1 74.1%
COc1cc(C2C(C#N)=C(N)Oc3cc(N)ccc32)cc(OC)c1OC (configuration not stated) 51.6%
COc1cccc(-c2nc(NCC3CCCO3)c3ccccc3n2)c1O (configuration not stated) 83.8%
CCCCCCCCNC(C)C(O)c1ccc(SC(C)C)cc1 (configuration not stated) 92.4%
CCOP(=O)(c1ccccc1)c1nc(-c2ccccc2C)oc1N1CCCCC1 (configuration not stated) 90.3%
CCNC(=O)c1cc2c(=O)n3cccc(C)c3nc2n(CCc2ccccc2)c1=N 70.5%
CC1CCN(c2[nH]c(=S)c(C#N)c3c2CCCC3)CC1 56%
CC(=O)O[C@H]1C(=O)[C@]2(C)[C@H]([C@H](OC(=O)c3ccccc3)[C@]3(O)C[C@H](OC(=O)[C@H](O)[C@@H](NC(=O)c4ccccc4)c4ccccc4)C(C)=C1C3(C)C)[C@]1(OC(C)=O)CO[C@@H]1C[C@@H]2O 65.8%
Cc1nnc2n(Cc3ccccc3)c(=O)c3c4c(sc3n12)COC(C(C)C)C4 (configuration not stated) 72.3%
COc1cccc(/C=C2/CN(C)CC3=C2OC(N)=C(C#N)C3c2cccc(OC)c2)c1 (configuration not stated) 67.5%
Cc1cccn2c(=O)c3cc(C(N)=S)c(=N)n(CCCOC(C)C)c3nc12 51.3%
CN1CCCN(C(c2ccccc2)c2ccc(Cl)cc2)CC1 (configuration not stated) 78.7%
C1CCC(C(CC2CCCCN2)C2CCCCC2)CC1 (configuration not stated) 91.8%
CCOC(=O)C1=C(C)NC(C)=C(C(=O)OC)C1c1cccc([N+](=O)[O-])c1 (configuration not stated) 52.7%

Growth inhibition, inactive:
COC(=O)c1cc(Br)c(=O)n(Cc2ccc3c(c2)OCO3)c1 9.14%
Cc1nnc(SCC(=O)N2CCOCC2)c2ccccc12 -4.15%
CCN1CCc2c(C#N)c(N3CCOCC3)nc(NCc3ccccc3)c2C1 23.9%
O=C(O)C1[C@H]2C(=O)N(Cc3cccs3)C[C@]23C=C[C@H]1O3 (some centres not stated) 4.5%
COc1ccc(NC(=O)CSC2=C(C#N)C(c3ccco3)C3=C(CCCC3=O)N2)c(OC)c1 (configuration not stated) 10.5%
COCCOC(=O)c1c(C)nc(SCC(=O)Nc2ccc(C)cc2)c(C#N)c1-c1ccco1 3.22%
c1cc(-c2nnc3sc(C4CCCCC4)nn23)ccn1 -0.46%
O=C(CC(c1ccc(F)cc1)c1ccco1)N1CCCC1 (configuration not stated) 7.48%
COc1ccccc1Nc1ncnc2c1cnn2-c1cccc(C)c1 6.73%
CCC(=O)c1ccc(O)cc1 4.76%
Cc1nc(N2CCOCC2)c(C#N)c2c1COC(C)(C)C2 12.7%
COc1ccccc1-c1cc(-c2cc(Cl)ccc2O)n[nH]1 15%
O=C(O)CCCC(=O)N1CCN(C(c2ccccc2)c2ccccc2)CC1 0.62%
Cc1nccn1-c1cc(C(C)C)c(C#N)c2nc3ccccc3n12 2.71%
COc1ccc2[nH]c(C)c(C(=O)CN3CCN(C(=O)c4ccco4)CC3)c2c1 7.48%
CN(C)CCCOC(=O)C1c2ccccc2Oc2ccccc21 8.41%
COc1ccc(C2C(C#N)=C(SC)NC3=C2C(=O)CC(C)(C)C3)cc1 (configuration not stated) 11.2%
Cc1cccc(N2C(=O)CC(N3CCN(Cc4ccc(Cl)cc4)CC3)C2=O)c1 (configuration not stated) -1.79%
Cc1ccc(N2C(=O)c3sc4nnc(C)c(=O)n4c3C2=O)cc1 -7.4%
COc1cc(Cn2ccnc2)c(OC)cc1Cn1ccnc1 1%
CCN1CC2=C(OC(N)=C(C#N)C2c2ccccc2)/C(=C\c2ccccc2)C1 (configuration not stated) 46.8%
COc1ccc2[nH]cc(C(=O)CN(C)CCc3ccc(OC)c(OC)c3)c2c1 15.3%
COc1cc(C2CC(C(F)(F)F)n3ncc(C(=O)O)c3N2)cc(OC)c1OC (configuration not stated) 2.64%
CC1N(O)C(c2ccc(Cl)cc2Cl)N(O)C1(C)C (configuration not stated) -11.8%
COC(=O)c1ccc(C2/C(=C(\O)c3cccc(OC)c3)C(=O)C(=O)N2CCCN(C)C)cc1 (configuration not stated) 1.92%
COc1ccc(C2C(C#N)=C(C)NC3=C2C(=O)c2ccccc23)cc1 (configuration not stated) 19.6%
CC(C)COc1ccc(C(=O)NC(CC(C)C)C(=O)O)cc1 (configuration not stated) -8.3%
CCOC(=O)CC(C#N)c1cn(C)c2ccccc12 (configuration not stated) 3.83%
CCSc1nnc(NC(=O)NCC(F)(F)F)s1 -0.28%
CCN(CC)CCCN1C(=O)C(=O)/C(=C(/O)c2ccc(Cl)cc2)C1c1ccccn1 (configuration not stated) -16.8%
COc1ccc(-c2oc3ncn4nc(COc5ccccc5)nc4c3c2-c2ccc(OC)cc2)cc1 10.6%
CN1CCN(CCCCOc2ccc(F)cc2)CC1 3.19%
CCSc1nnc(N(CCC#N)CCC#N)s1 4.31%
CN1C(=S)SC(N(O)C(=O)Nc2ccccc2)C1(C)C (configuration not stated) 8.85%
CCCCOC(=O)CSC1=C(C#N)C(c2ccccc2OC)C(C#N)C(=O)N1 (configuration not stated) 6.07%
c1ccc2[nH]c(-c3cscn3)nc2c1 5.76%
CSc1nc(C)c2c(c1C#N)CCCC2 11.1%
[N-]=[N+]=CC(=O)c1ccnc(C(=O)C=[N+]=[N-])c1 23.6%
CC(=O)Oc1oc(-c2ccccc2)nc1/C=N/c1ccccn1 17.6%
CC(Sc1ccc2ccccc2n1)C(=O)O (configuration not stated) -2.6%
Cc1ccc2c(c1)[C@@H]1CN(C)CC[C@@H]1N2S(=O)(=O)c1ccc(F)cc1 10.7%
O=C(NCC(F)(F)F)Nc1nnc(C(F)(F)F)s1 17.9%
CN1CCN(CCC(=O)N2c3ccccc3Sc3ccc(Cl)cc32)CC1 13.4%
O=C(c1cncc(Br)c1)N1CCCc2ccccc21 8.54%
C=CCNc1nc(N2CCCCC2)c(C#N)c2c1CN(Cc1ccccc1)CC2 37.1%
Nn1c(SCC(=O)Nc2ccc3c(c2)OCCO3)nnc1C(F)(F)F 14.6%
C=CCSc1nnc2n(CCc3ccccc3)c(=O)c3c4c(sc3n12)COC(C)(C)C4 12.2%
CC1(C)CNC(=O)c2sc(N3CCOCC3)nc2C1 21.1%

— PubChem BioAssay AID371 (SRMLSC, 2006)
